# Bioassay records: PubChem BioAssay, National Center for Advancing Translational Sciences (NCATS)
# Cruzain Triton: cruzain (T. cruzi) inhibition with detergent | purified cruzain, Z-FR-AMC fluorescence, 0.01% Triton | P25779 | 200,000 compounds, 0.43% hits | Potency, µM, for inactives: max response, negative = inhibition, most hits filed as inhibitors | AID 1478;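 note: plate controls were neutral wells for no effect and buffer without enzyme for full effect; nearly all actives have a fitted effect of over 40% in size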
# Target sequence (P25779 123-467 limits assumed): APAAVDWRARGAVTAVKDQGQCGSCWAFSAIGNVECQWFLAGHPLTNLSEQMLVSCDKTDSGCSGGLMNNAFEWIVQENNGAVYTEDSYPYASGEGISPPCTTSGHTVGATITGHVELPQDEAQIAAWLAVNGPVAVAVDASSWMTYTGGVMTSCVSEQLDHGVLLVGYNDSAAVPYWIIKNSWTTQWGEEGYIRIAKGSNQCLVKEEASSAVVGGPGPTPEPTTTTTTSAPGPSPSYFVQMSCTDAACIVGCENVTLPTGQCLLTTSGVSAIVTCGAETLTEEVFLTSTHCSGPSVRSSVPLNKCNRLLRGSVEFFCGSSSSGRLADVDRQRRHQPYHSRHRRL
#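 Detergent-containing run (0.01% Triton X-100) in acetate buffer pH 5.5 with 5 mM DTT: enzyme at 1.5 nM final, 15 min compound preincubation at room temperature, then 2 uM Z-FR-AMC substrate. Activity taken as 60 s fluorescence increase at 360/450 nm.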
# Cruzain inh noDet: cruzain (T. cruzi) inhibition without detergent | P25779 | purified cruzain, Z-FR-AMC fluorescence, no detergent | Potency, µM, inactives show max response, negative = inhibition, usual class: inhibitors | 200,000 compounds, 2.3% hits | AID 1476;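 note: plate controls were enzyme without inhibitor for no effect and buffer without enzyme for full effect; nearly all actives have a fitted effect of over 40% in size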
#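 Purified cruzain at 1.5 nM, pre-incubated 15 min with compound at room temperature in 100 mM sodium acetate pH 5.5, 5 mM DTT, 0.00005% Triton X-100. Reaction started with 2 uM Z-FR-AMC; AMC fluorescence increase over 60 s gives rate.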
# The depositor's hits bear a star; u = inconclusive. In the library only some 2.5% were active in any assay of this set; here they are far more common. Calls come from the whole dose curve; as a rule, active = well fitted curve in the direction sought with a large enough effect; inconclusive = small, poorly fitted or top-dose-only effect, or another doubt; inactive = no such curve, though single readings can be large; an effect the other way counts as inactive or inconclusive. Potency is the fitted concentration of half-maximal effect.
SMILES,Cruzain Triton,Cruzain inh noDet
CSc1cccc(NC(=O)C2CCN(S(=O)(=O)c3ccc4[nH]c5c(c4c3)CCCCC5)CC2)c1,3%,13µM*
CCCSc1nc(SCC(=O)NCc2ccccc2)c2c3c(sc2n1)COC(C)(C)C3,9%,-4%
C[C@H](CN(C)C)C(=O)c1ccccc1C(=O)O,4%,1%
COc1ccc(CCNC(=O)CCc2c(C)c3cc4c(C)coc4c(C)c3oc2=O)cc1OC,7%,u
Cc1ccc(-c2nnc(Nc3ccc(Br)cc3)c3ccccc23)cc1S(=O)(=O)N1CCN(C)CC1,-5%,-9%
O=c1oc2ccccc2cc1-c1csc(NN=C2CCCC2)n1,-10%,-12%
O=C(CNC(=O)c1ccccc1F)OC(C(=O)Nc1cc(C(F)(F)F)ccc1Cl)c1ccccc1 (stereo not drawn),5µM*,7.9µM*
Cc1ccc(Nc2cc(C(=O)NC3CCCC3)c3ccccc3n2)cc1C,-12%,7%
Cc1cc(C=O)c(C)n1-c1ccc(Oc2ccc([N+](=O)[O-])cn2)cc1,-4%,-10%
NC(=O)c1cn(-c2ccccc2)nc1-c1cc2ccccc2oc1=O,-3%,-1%
CCOC(=O)c1c(-c2ccc(C)cc2)csc1NC(=S)NC(=O)c1ccccc1,1%,25µM*
C[C@@H](C(=O)Nc1ccc2ccccc2c1)[C@H]1C[C@]1(C)[C@H](NS(=O)(=O)c1ccc(-c2ccccc2)cc1)c1ccccc1,1%,3.2µM*
COc1ccc(C2/C=C\CN(CC(C)C)CC(=O)N2Cc2cccc(F)c2)cc1 (stereo not drawn),2%,-3%
COc1ccccc1[C@@H]1C(c2ccccc2)=NN(c2ccccc2)[C@H]1C(=O)N1CCOC1=O,-5%,u
O=C(Cn1cc(S(=O)(=O)N2CCN(c3ccccc3F)CC2)c2ccccc2c1=O)Nc1cccc(C(F)(F)F)c1,-2%,7.9µM*
COCCn1c(C)cc(O)c(C(c2ccccc2OC)N2CCCCC2)c1=O (stereo not drawn),2%,8%
O=C(N/N=C/c1cccnc1)c1cc2c(ccc3ccccc32)o1,-22%,4%
Cc1cc(C)n(-c2cc(N3CCN(S(=O)(=O)c4ccc(Br)cc4)CC3)ccc2[N+](=O)[O-])n1,-6%,u
CCSc1nc2c(c(=O)[nH]1)C(c1cccnc1)C(C(=O)OC)=C(C)N2 (stereo not drawn),-2%,-6%
COc1ccc(C)cc1NC(=O)c1cc(S(=O)(=O)N2CCC(C)CC2)ccc1F,1%,-9%
CCc1cccc(CC)c1NC(=O)COC(=O)c1cccc(S(=O)(=O)N2CCc3ccccc3C2)c1,-6%,2%
C=CCn1c(=N)c(C(=O)NCCCOC)cc2c(=O)n3cccc(C)c3nc21,32µM*,u
CCSc1ccccc1C(=O)Nc1ccc(-c2nc3ccccc3s2)c(O)c1,1%,7.9µM*
Cc1cccc(Cc2c(C)nc3nc(SCC(=O)NC4CCCCC4)nn3c2C)c1,-4%,2%
CCCOc1ccc(-c2nn(-c3ccccc3)cc2/C=C2\SC(N)=NC2=O)cc1C,-5%,13µM*
SMILES,Cruzain Triton,Cruzain inh noDet
Cc1ccc(NC(=O)c2ccc(OC(=O)c3ccco3)cc2)cc1,-2%,-11%
O=C(Nc1ccc(Cl)cc1Cl)c1cc(S(=O)(=O)N2CCN(c3ccccc3F)CC2)ccc1F,1%,4%
COc1cc(NC(=O)COC(=O)c2ccccc2F)cc(OC)c1,-2%,4%
COc1ccccc1NC(=O)c1cc(Cl)ccc1NC(=O)c1ccco1,-3%,3%
NC(=O)c1cc[n+](CC2=C(C(=O)[O-])N3C(=O)[C@@H](NC(=O)Cc4cccs4)[C@@H]3SC2)cc1,-3%,-1%
Cc1ccccc1NS(=O)(=O)c1cc(C(=O)Nc2cccc([N+](=O)[O-])c2)ccc1C,-6%,11%
COc1ccccc1NC(=O)C(=O)N/N=C(\C)CC(=O)Nc1ccc(OCc2ccccc2)cc1,-2%,-4%
COc1ccccc1NC(=O)CN(c1ccc([N+](=O)[O-])cc1)S(=O)(=O)c1ccccc1,-7%,9%
CCc1c(C)sc(NC(=O)CSc2nc3c(c(C(F)(F)F)n2)CCc2ccccc2-3)c1C#N,-4%,4µM*
COc1cccc(C(=O)N2c3nc(-c4ccco4)nn3C3(CCCCC3)[C@@H]3CCCC[C@@H]32)c1,-7%,-9%
COc1ccccc1-c1nc(C#N)c(N2CCN(C(c3ccccc3)c3ccccc3)CC2)o1,25µM*,7.9µM*
CC(C)c1ccc(NC(=O)CSc2ncccc2C(=O)Oc2cccc([N+](=O)[O-])c2)cc1,-7%,16µM*
Cc1ccccc1OCC(=O)NCCC(=O)O,1%,1%
O=C(Nc1nc2c(s1)CCCC2)c1cc(-c2ccc3c(c2)OCO3)nc2ccccc12,-4%,5µM*
COc1ccc(N(Cc2cccs2)C(=O)Nc2cccc(Cl)c2)cc1,-6%,4%
COc1ccc(CCC(=O)NCc2ccc3c(c2)CCN3C(=O)c2cccc(C)c2)cc1,-3%,21%
Cc1cccc(C(=O)O/N=C(\N)c2ccc(Br)cc2)c1,0%,3%
CCC(=O)Nc1nnc(S(=O)(=O)N(C)Cc2ccc(Cl)cc2)s1,-1%,-27%
CCOC(=O)c1cc(-c2ccc(OC)cc2)n(CCC(=O)NCCc2ccc(OCC)c(OCC)c2)c1C,-3%,5%
CCOc1ccc(C2C(C#N)=C(N)SC(N)=C2C#N)cc1OCC,-11%,-1%
CCc1ccc(NC(=O)Nc2ccccc2OCc2cc(=O)n3ccccc3n2)cc1,3%,6%
CCCNC(=O)CSc1c2c(nc3ccc(Cl)cc13)CCCC2,-18%,-22%
Cc1cccc(C(=O)Nc2cc(-c3ccccc3F)nn2-c2ccccc2)c1,-1%,-8%
O=C(N/N=C\C=C\c1ccco1)c1cc(-c2ccc3ccccc3c2)n[nH]1,-10%,16µM*
Cc1nc2nc(SCC(=O)NCc3ccccc3)nn2c(C)c1Cc1ccccc1Cl,-7%,5%
SMILES,Cruzain Triton,Cruzain inh noDet
O=C(CSCc1ccc(F)cc1)N1CCc2c([nH]c3ccccc23)C1c1ccc(Cl)cc1 (stereo not drawn),5%,7.9µM*
O=C1CC(=C(c2ccccc2)c2ccccc2)C(=O)N1CCCN1CCN(c2cccc(Cl)c2)CC1,-1%,u
CCn1nnc2cc(C(=O)Nc3ccc(OC)cc3)ccc21,3%,-8%
O=C(NCc1ccc(Cl)cc1)c1cc(S(=O)(=O)N2CCCCC2)c[nH]1,u,20µM*
Cc1ccc(S(=O)(=O)Nc2ccc(-c3ccc(N4CCCCCC4)nn3)cc2)cc1C,1%,18%
Cc1cccc(OCC(=O)Nc2ccc(N3CCCC3)cc2)c1C,u,3.2µM*
COc1cc(C2Nc3cccc4cccc(c34)N2)cc(OC)c1O,-12%,-22%
Cc1ccccc1NC(=O)Cn1nnc(S(=O)(=O)c2ccc(C(C)(C)C)cc2)c1N,-11%,7.9µM*
Cc1cc(C)c2oc(C(=O)Nc3sc4c(c3C(=O)NCc3ccco3)CCCC4)cc(=O)c2c1,-2%,-9%
CC(=O)c1c(C)[nH]c(C(=O)OCC(=O)Nc2cc(S(=O)(=O)N3CCCC3)ccc2Cl)c1C,-5%,-2%
